# Screening data (PubChem BioAssay)
# This is a sample that favours compounds with a hit; in the whole collection about 10% have one here.
# G9a block: blocks human histone lysine methyltransferase G9a; G9a H3K9 monomethylation, AlphaScreen, 2 h; AID 504332; 350,000 tested, 8.8% active; Potency, µM (highest dose often 102 µM), for the others: at the top dose activity, negative = inhibition, most hits filed as inhibitors; also: potency is read from the fitted curve at half-maximal effect; nearly all actives have a fitted effect of over 75% in size
# Target sequence (Q96KQ7 913-1193 limits assumed): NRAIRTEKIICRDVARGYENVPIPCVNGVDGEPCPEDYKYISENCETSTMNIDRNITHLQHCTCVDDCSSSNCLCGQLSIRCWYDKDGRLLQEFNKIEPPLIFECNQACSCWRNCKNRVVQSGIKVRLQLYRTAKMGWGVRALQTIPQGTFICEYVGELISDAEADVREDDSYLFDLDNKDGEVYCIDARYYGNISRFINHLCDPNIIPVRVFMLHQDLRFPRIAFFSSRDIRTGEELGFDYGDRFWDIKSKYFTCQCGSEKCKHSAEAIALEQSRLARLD
#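 Step 1: enzyme (final 20 nM) with compound, 15 min RT. Step 2: substrate peptide 500 nM and SAM 20 uM, 2 h RT. Step 3: anti-H3K9me1 antibody and AlphaScreen beads, 10 min, then plate read.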
# Sfp PPTase inh: Sfp phosphopantetheinyl transferase inhibition. Q9F4F7. Biochemical Sfp PPTase activity, qHTS. Potency, µM, without a hit: largest response in the series, negative = inhibition, actives largely listed as inhibitors. 310,000 tested, 3.5% active. AID 1490;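 also: the enzyme is Sfp with the accession as filed and its product quenches rhodamine fluorescence; potency is read from the fitted curve at half-maximal effect; 0% = enzyme reaction without inhibitor and -100% = no enzyme wells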
#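 After 15 min at room temperature with compound, 15 nM Sfp received 5 uM rhodamine-CoA plus 12.5 uM BHQ-2-ybbR (50 mM Hepes pH 7.6, 10 mM MgCl2). Rate came from the fluorescence difference over 30 min, ex 525/em 598 nm.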
# VDR inhibitor: inhibitors of human vitamin D receptor | 400,000 tested, 0.93% active | VDR-SRC2-3 peptide fluorescence polarization, 2 h | Potency, µM, without a hit: max response, negative = inhibition, most hits filed as inhibitors; also: potency is read from the fitted curve at half-maximal effect
# Target sequence (P11473 whole entry, looked up): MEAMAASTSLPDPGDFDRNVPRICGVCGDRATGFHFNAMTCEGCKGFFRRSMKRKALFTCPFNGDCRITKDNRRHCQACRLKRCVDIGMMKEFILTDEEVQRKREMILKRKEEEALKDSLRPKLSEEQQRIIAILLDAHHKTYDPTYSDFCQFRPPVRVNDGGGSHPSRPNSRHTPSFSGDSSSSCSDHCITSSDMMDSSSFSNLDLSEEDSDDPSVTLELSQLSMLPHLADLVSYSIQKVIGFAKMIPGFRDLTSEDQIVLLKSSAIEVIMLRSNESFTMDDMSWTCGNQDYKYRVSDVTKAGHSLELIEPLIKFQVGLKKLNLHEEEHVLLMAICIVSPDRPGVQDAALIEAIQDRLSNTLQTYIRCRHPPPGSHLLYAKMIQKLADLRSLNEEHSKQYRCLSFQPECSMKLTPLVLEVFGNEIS
#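 Fluorescence polarization assay of small-molecule disruption of VDR binding to coregulator peptide SRC2-3. Compounds and controls pin-transferred, then read after 2 h incubation at ambient room temperature.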
# Mm-Cpn inhibitor: M. maripaludis TRiC chaperonin inhibition; purified Mm-Cpn ATPase, ADP Transcreener TR-FRET; 330,000 tested, 0.031% active; Potency, µM (doses to about 76.9 µM), without a hit: at the highest dose activity, negative = inhibition, actives largely listed as inhibitors; also: potency is read from the fitted curve at half-maximal effect; nearly all actives have a fitted effect of over 80% in size
#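 Inhibition of chaperonin ATP hydrolysis is measured as reduced ADP production, detected by competitive TR-FRET in which signal falls with ADP. Final enzyme 25 nM and ATP 10 uM, reacted 30 min at 37°C.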
# PLK1 PBD block: inhibitors of human PLK1 polo-box domain binding. P53350. Plk1 PBD binding of FITC phosphopeptide, fluorescence polarization. 360,000 tested, 2.8% active. Potency, µM, for inactives: max response, negative = inhibition, hits mostly inhibitors; also: potency is read from the fitted curve at half-maximal effect; series mostly up to about 57 µM; nearly all actives have a fitted effect of over 65% in size
# CCT chaperon mod: cytosolic chaperonin activity modulation; purified chaperonin ATPase assay, HTRF ADP detection, 30 min; activity change, % (test concentration not listed), hits read low; 360,000 tested, 0.3% active; in the data active = activity change below about -30%
#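 ATPase activity: ADP formed was measured by HTRF Transcreener (665/615 nm ratio) after 30 min at 37 deg C with 10 uM ATP. Compounds screened at one 76 uM concentration against 40 or 20 nM TRiC in Tris pH 7.4/KCl/MgCl2/DTT buffer.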
# Numbers without * were called inactive; ? = inconclusive; nt = not tested or not shown; [ ] = dose if it differs, or a comment. Unless noted, calls follow the shape of the dose curve; as a rule, active = well fitted curve in the direction sought with a large enough effect; inconclusive = small, poorly fitted or top-dose-only effect, or another doubt; inactive = no such curve, though single readings can be large; an effect the other way counts as inactive or inconclusive. Unless noted, % is scaled to controls: 0 for no effect and ±100 for the full control effect.
SMILES,G9a block,Sfp PPTase inh,VDR inhibitor,Mm-Cpn inhibitor,PLK1 PBD block,CCT chaperon mod
COc1ccc(C(=O)CN2CCN(S(=O)(=O)c3ccc(C(C)C)cc3)CC2)cc1,-34%[59 µM],nt,0%,nt,nt,nt
Nc1ccc2nc(-c3ccc(Cl)cc3)[nH]c2c1,?,-19%,2%,?,0%,-2
Cc1ccccc1N=Cc1cccc(O)c1O,7.9µM*,?,14µM*,-1%,-18%,0
CCCc1nnc(NC(=O)c2cc(=O)c3cc(C)c(C)cc3o2)s1,1%[59 µM],nt,4%,nt,nt,nt
Cc1cc(-c2ccco2)c(C#N)c2nc3ccccc3n12,13µM*,50µM*,-1%,-4%,-26%,0
O=c1c2ccccc2c(C=Nc2cccc(S(=O)(=O)NCc3ccco3)c2)c(O)n1-c1ccc(Cl)cn1,28µM*,-3%,5%,-4%,?,-2
Cc1ccc(-c2nc(S(=O)(=O)c3ccc(C)cc3)c(SCC(=O)NCC3CCCO3)o2)cc1 (stereo unspecified),45µM*,3%,-6%,-4%,-16%,-2
CCN(CC)c1ccc(NC(=O)c2cccnc2)c(C)c1,32µM*,17%,13%,-3%,-5%,2
O=c1[nH]cc(-c2ccc(Br)cc2)n1Cc1ccccc1,11µM*,-7%,-3%,-4%,-24%,-1
CCN1C(=O)c2ccccc2S(=O)c2ccc(C(=O)N3CCN(c4cccc(Cl)c4)CC3)cc21 (stereo unspecified),-36%[59 µM],nt,-7%,nt,nt,nt
N#Cc1nc(-c2ccc(Cl)cc2)oc1N1CCCCC1,?,?,11%,-1%,-2%,0
CC(NC(=O)CN(c1ccc(Cl)cc1Cl)S(=O)(=O)c1ccccc1)c1ccccc1 (stereo unspecified),3%[59 µM],nt,-5%,nt,nt,nt
CC(C)=CCC/C(C)=C/CO/N=C1/C[C@@H](O)[C@@H](O)[C@@H]2[C@H]3C(=O)N(c4ccc(F)cc4F)C(=O)[C@@H]3CC[C@@H]12,nt,24%,nt,nt,nt,nt
C/C(=N\Nc1nnc(-c2ccccc2)c(-c2ccccc2)n1)c1cccc([N+](=O)[O-])c1,27%[59 µM],50µM*,-6%,2%,-2%,0
Cc1cc(OCC(O)CN2CCCC2)ccc1C(C)C (stereo unspecified),nt,8%,?,1%,-3%,-1
Cc1cc(C)n(-c2nc(Nc3ccccc3)nc(-n3nc(C)cc3C)n2)n1,?,8%,2%,0%,-7%,1
CCOC(=O)c1c(NC(=O)CS(=O)(=O)c2ccc(C)cc2)sc2c1CCC(C)C2 (stereo unspecified),-1%[59 µM],nt,4%,nt,nt,nt
COc1cc(C=C2C(=O)OC(C)(C)OC2=O)ccc1OCC(=O)Nc1ccccc1,?,18%,-5%,0%,19µM*,1
O=C(COc1ccc(S(=O)(=O)N2CCOCC2)cc1)N1CCOCC1,-10%[59 µM],nt,?,2%,-14%,-5
CCOC(=O)c1c(S(=O)(=O)Nc2ccc(C)cn2)c(C)n(C)c1C,29%,5%,?,-1%,21µM*,-1
COc1ccc(-n2nc(C(=O)Nc3ccc(Cl)cn3)c3c4ccccc4n(C)c3c2=O)cc1Cl,-8%[59 µM],nt,-1%,nt,nt,nt
COc1cc2c(cc1OC)CN(C(=O)/C=C/c1ccc([N+](=O)[O-])cc1)CC2,50µM*,-10%,5%,2%,-8%,-2
CCOc1ccccc1NC(=O)Cc1csc(COc2cccc(C)c2)n1,3%[59 µM],nt,-5%,nt,nt,nt
Cc1ccc(S(=O)(=O)c2nnn3c2nc(NCc2ccccc2Cl)c2sccc23)cc1,-11%[59 µM],nt,17%,nt,nt,nt
COc1ccc2nc(C)cc(SCC(NC(C)=O)C(=O)OC(C)C)c2c1 (stereo unspecified),40µM*,-25%,-20%,-3%,-12%,0
SMILES,G9a block,Sfp PPTase inh,VDR inhibitor,Mm-Cpn inhibitor,PLK1 PBD block,CCT chaperon mod
COc1ccc(N2CCN(c3oc(/C=C/c4ccc(F)cc4)nc3C#N)CC2)cc1,?,nt,8%,nt,nt,nt
Cc1cccc(C)c1NCc1n[nH]c(=S)n1-c1ccccc1,11µM*,79µM*,-16%,2%,-14%,3
CC1CCc2c(sc3nnn(Cc4cccc(C(=O)OC(C)C)c4)c(=O)c23)C1 (stereo unspecified),18µM*,nt,1%,nt,nt,nt
CSc1ccc2nnc(-c3cccc(F)c3)n2n1,40µM*,-10%,4%,-3%,-17%,0
CCCCN(C(=O)c1cc(OC)c(OC)c(OC)c1)C1=CC2CCC(C1)N2C (stereo unspecified),56µM*,1%,9%,3%,-3%,-5
CCOc1ccc(NC(=O)CC2C(=O)N(c3ccc(C)cc3)C(=O)N2CCC2=CCCCC2)cc1 (stereo unspecified),-20%[59 µM],nt,-5%,nt,nt,nt
COc1cccc(/C=N/n2c(C3CCCCC3)n[nH]c2=S)c1,2.5µM*,-20%,9%,-1%,21µM*,-16
Cc1ccc(C)c(CSc2ncccc2C(=O)O)c1,50µM*,-1%,2%,2%,-20%,-5
Clc1cccc(-c2nn3c(COc4ccccc4)nnc3s2)c1,27%,12%,nt,0%,nt,nt
O=C1CCCC2=C1C(c1ccc(O)cc1)c1c(ccc3ccccc13)N2 (stereo unspecified),?,50µM*,8%,0%,1%,3
CCc1nc(SCC(=O)c2cc(C)ccc2C)n[nH]1,?,56µM*,?,-3%,?,-1
Cc1nn(CCCC(=O)NCCc2ccc(Cl)cc2)c(=O)c2c1sc1ccccc12,6.3µM*,nt,11%,nt,nt,nt
COC(=O)/C=c1/s/c(=C(\C#N)C(=O)NCc2ccco2)n(-c2ccccc2)c1=O,45µM*,-4%,-11%,-3%,-11%,-1
CCOc1cc(C2/C(=C(/O)c3ccc(OC)cc3)C(=O)C(=O)N2CC2CCCO2)ccc1O (stereo unspecified),-34%,4%,0%,-14%,?,0
COc1ccc(OCC(=O)N(Cc2cccc(OC)c2)C2CCS(=O)(=O)C2)cc1 (stereo unspecified),-2%[59 µM],nt,4%,nt,nt,nt
Cc1[nH]n(-c2ccccc2)c(=S)c1C=Nc1cccc([N+](=O)[O-])c1,nt,-92%,22µM*,2%,3.4µM*,-1
O=C(OCC(=O)N1CCCc2ccccc21)c1cncc(Br)c1,6%,71µM*,8%,-5%,1%,1
Oc1ccc(Cc2ccccc2)c2cccnc12,nt,nt,2%,nt,-14%,-3
N#Cc1c(-c2ccccc2)nc(SCc2ccc(Cl)cc2)[nH]c1=O,-1%,8%,79µM*,-6%,?,1
Cc1ccc(NC(=O)CCC(=O)OCC(=O)c2ccc(Oc3ccc([N+](=O)[O-])cc3)cc2)cc1C,-1%[59 µM],17%,17%,0%,-14%,-1
CC(C)C[C@@H]1NC(=O)[C@H](Cc2ccc(O)cc2)NC(=O)[C@H](CCC(N)=O)NC(=O)c2cc([N+](=O)[O-])cc(I)c2NCC[C@@H](C(N)=O)NC1=O,7.1µM*,2%,nt,-4%,nt,nt
O=C(O)/C=C/C(=O)Nc1cccnc1,-13%[59 µM],11%,-1%,2%,-2%,2
